Where “and” joins values, the source holds several entries; their conditions need not be identical. Identical values can stand only once. The whole screen tested about 5,500 compounds, of which about 2,000 (36%) were called active. Roughly 18% stayed inconclusive and do not appear here. Rule as the data show it: active = normalized growth mostly below about 0.91 (no sharp cut-off); inconclusive = no clear call, values can overlap the other calls; inactive = mostly above about 0.92. The list shows a part of the results.
Test: chemical genetic growth profiling, strain panel (AID 1159580);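 also: tested at 20 µM; growth read once vehicle control cultures reached saturation at 30 °C; 1 = growth at the plate median or of vehicle wells; lower values mean less growth of the strain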
Details: S. cerevisiae deletion strains, growth OD

Measured: normalized growth

COc1ccc2c(c1)OCC(Cc1ccc(OC)c(OC)c1)C2=O (stereo unspecified)
inactive: locus YAL013W, strain DEP1, stronger effect = lower value 0.979 | locus YAL021C, strain ccr4, stronger effect = lower value 0.982 | locus YAL026C, strain drs2, stronger effect = lower value 0.928 | locus YAL030W, strain snc1, stronger effect = lower value 0.972 | locus YBL061C, strain skt5, stronger effect = lower value 0.959 | locus YBR009C, strain hhf1, stronger effect = lower value 0.941 | locus YBR021W, strain FUR4, stronger effect = lower value 0.905 | locus YBR023C, strain chs3, stronger effect = lower value 0.958 | locus YBR171W, strain sec66, stronger effect = lower value 0.96 | locus YBR229C, strain ROT2, stronger effect = lower value 0.993 | locus YBR231C, strain swc5, stronger effect = lower value 0.924 | locus YBR279W, strain paf1, stronger effect = lower value 0.973 | locus YCL011C, strain gbp2, stronger effect = lower value 0.96 | locus YCL016C, strain dcc1, stronger effect = lower value 0.969 | locus YCL029C, strain bik1, stronger effect = lower value 0.988 | locus YCL061C, strain MRC1, stronger effect = lower value 0.923 | locus YCL069W, strain vba3, stronger effect = lower value 0.967 | locus YCR088W, strain abp1, stronger effect = lower value 0.987 | locus YDL005C, strain med2, stronger effect = lower value 0.987 | locus YDL035C, strain GPR1, stronger effect = lower value 0.954 | locus YDL040C, strain nat1, stronger effect = lower value 0.982 | locus YDL074C, strain BRE1, stronger effect = lower value 0.928 | locus YDL101C, strain DUN1, stronger effect = lower value 0.982 | locus YDL185W, strain tfp1, stronger effect = lower value 0.999 | locus YDL192W, strain arf1, stronger effect = lower value 0.986 | locus YDR001C, strain nth1, stronger effect = lower value 0.973 | locus YDR069C, strain doa4, stronger effect = lower value 0.964 | locus YDR101C, strain arx1, stronger effect = lower value 0.974 | locus YDR137W, strain rgp1, stronger effect = lower value 0.933 | locus YDR159W, strain sac3, stronger effect = lower value 0.873 | locus YDR162C, strain NBP2, stronger effect = lower value 0.89 | locus YDR195W, strain ref2 1.06 | locus YDR297W, strain sur2, stronger effect = lower value 0.949 | locus YDR318W, strain mcm21, stronger effect = lower value 0.978 | locus YDR334W, strain swr1, stronger effect = lower value 0.98 | locus YDR335W, strain msn5, stronger effect = lower value 0.986 | locus YDR388W, stronger effect = lower value 1.01 | locus YDR502C, strain sam2, stronger effect = lower value 0.973 | locus YEL003W, strain gim4, stronger effect = lower value 0.947 | locus YEL037C, strain rad23, stronger effect = lower value 0.986 | locus YEL061C, strain CIN8 (second series), stronger effect = lower value 0.985 | locus YEL061C, strain CIN8, stronger effect = lower value 0.987 | locus YER015W, strain faa2, stronger effect = lower value 0.968 | locus YER016W, strain bim1, stronger effect = lower value 0.976 | locus YER110C, stronger effect = lower value 0.988 | locus YER111C, strain swi4, stronger effect = lower value 0.982 | locus YER155C, strain BEM2, stronger effect = lower value 0.999 | locus YER167W, strain BCK2, stronger effect = lower value 0.997 | locus YFR010W, strain ubp6, stronger effect = lower value 0.97 | locus YGL078C, strain dbp3, stronger effect = lower value 0.998 | locus YGL086W, strain mad1, stronger effect = lower value 0.965 | locus YGL167C, strain pmr1, stronger effect = lower value 0.964 | locus YGL173C, strain kem1, stronger effect = lower value 0.963 | locus YGL227W, strain vid30, stronger effect = lower value 0.974 | locus YGL240W, strain doc1, stronger effect = lower value 0.898 | locus YGL248W, strain PDE1, stronger effect = lower value 0.954 | locus YGR078C, strain PAC10, stronger effect = lower value 0.905 | locus YGR135W, strain pre9, stronger effect = lower value 0.993 | locus YGR252W, strain gcn5, stronger effect = lower value 0.834 | locus YHR013C, strain ard1, stronger effect = lower value 0.907 | locus YHR027C, strain rpn1, stronger effect = lower value 0.967 | locus YHR030C, strain SLT2, stronger effect = lower value 0.989 and 0.988 | locus YHR079C, strain IRE1 (second series), stronger effect = lower value 1 | locus YHR079C, strain IRE1, stronger effect = lower value 1.01 | locus YHR094C, strain hxt1, stronger effect = lower value 1.01 | locus YHR129C, strain ARP1, stronger effect = lower value 0.976 | locus YHR142W, strain chs7, stronger effect = lower value 0.897 | locus YHR200W, strain rpn10, stronger effect = lower value 0.992 | locus YIL066C, strain RNR3, stronger effect = lower value 0.915 | locus YIL073C, strain SPO22, stronger effect = lower value 0.925 | locus YIL125W, strain kgd1, stronger effect = lower value 0.991 | locus YIR030C, strain dcg1, stronger effect = lower value 0.99 | locus YJL092W, strain hpr5, stronger effect = lower value 0.981 | locus YJL095W, strain BCK1 (second series), stronger effect = lower value 0.979 | locus YJL095W, strain BCK1, stronger effect = lower value 0.887 and 1.01 | locus YJL115W, strain asf1, stronger effect = lower value 0.974 | locus YJL129C, strain trk1, stronger effect = lower value 0.892 | locus YJL134W, strain LCB3, stronger effect = lower value 0.994 | locus YJL154C, strain vps35, stronger effect = lower value 0.98 | locus YJL164C, strain tpk1, stronger effect = lower value 0.96 | locus YJL166W, strain qcr8, stronger effect = lower value 0.909 | locus YJL168C, strain set2, stronger effect = lower value 0.994 | locus YJL187C, strain SWE1 (second series), stronger effect = lower value 0.965 | locus YJR043C, strain POL32, stronger effect = lower value 0.97 | locus YJR066W, strain TOR1, stronger effect = lower value 0.955 | locus YJR075W, strain HOC1, stronger effect = lower value 0.972 | locus YKL009W, strain mrt4, stronger effect = lower value 0.984 | locus YKL068W, stronger effect = lower value 0.982 | locus YKL085W, strain MDH1 (second series), stronger effect = lower value 0.995 | locus YKL085W, strain MDH1, stronger effect = lower value 0.995 | locus YKL160W, strain elf1, stronger effect = lower value 0.955 | locus YKR001C, strain vps1, stronger effect = lower value 0.998 | locus YKR026C, strain gcn3, stronger effect = lower value 0.976 | locus YKR091W, strain srl3, stronger effect = lower value 0.991 | locus YLL026W, stronger effect = lower value 0.963 | locus YLL041C, strain sdh2, stronger effect = lower value 0.983 | locus YLR039C, strain RIC1, stronger effect = lower value 0.958 | locus YLR058C, strain SHM2, stronger effect = lower value 0.98 | locus YLR102C, strain apc9, stronger effect = lower value 0.998 | locus YLR113W, strain HOG1, stronger effect = lower value 0.931 | locus YLR221C, strain rsa3, stronger effect = lower value 0.922 | locus YLR258W, strain gsy2, stronger effect = lower value 0.968 | locus YLR262C, strain YPT6 (second series), stronger effect = lower value 0.88 | locus YLR262C, strain YPT6, stronger effect = lower value 0.869 | locus YLR268W, strain sec22, stronger effect = lower value 0.963 | locus YLR320W, strain mms22, stronger effect = lower value 0.879 | locus YLR330W, strain CHS5, stronger effect = lower value 0.961 | locus YLR342W, strain FKS1 (second series), stronger effect = lower value 0.921 | locus YLR342W, strain FKS1, stronger effect = lower value 0.951 | locus YLR357W, strain rsc2, stronger effect = lower value 0.945 | locus YLR370C, strain arc18, stronger effect = lower value 0.972 | locus YLR371W, strain rom2, stronger effect = lower value 0.985 | locus YLR384C, strain iki3, stronger effect = lower value 0.976 | locus YLR418C, strain cdc73, stronger effect = lower value 0.842 | locus YML016C, strain PPZ1, stronger effect = lower value 0.995 | locus YML032C, strain rad52, stronger effect = lower value 0.984 | locus YML120C, strain ndi1, stronger effect = lower value 0.965 | locus YML124C, strain tub3, stronger effect = lower value 0.986 | locus YMR058W, strain fet3, stronger effect = lower value 0.938 | locus YMR078C, strain ctf18, stronger effect = lower value 1 | locus YMR125W, strain sto1, stronger effect = lower value 0.994 | locus YMR129W, stronger effect = lower value 0.981 | locus YMR205C, strain PFK2, stronger effect = lower value 0.896 | locus YMR223W, strain ubp8, stronger effect = lower value 1 | locus YMR231W, strain pep5, stronger effect = lower value 0.993 | locus YMR307W, strain GAS1, stronger effect = lower value 0.83 | locus YNL067W, strain RPL9B, stronger effect = lower value 0.968 | locus YNL128W, strain TEP1, stronger effect = lower value 0.991 | locus YNL183C, strain NPR1, stronger effect = lower value 0.961 | locus YNL209W, strain ssb2, stronger effect = lower value 0.987 | locus YNL233W, strain BNI4, stronger effect = lower value 0.919 | locus YNL248C, strain rpa49, stronger effect = lower value 0.928 | locus YNL250W, strain rad50, stronger effect = lower value 0.998 | locus YNL271C, strain bni1, stronger effect = lower value 0.989 | locus YNL298W, strain CLA4, stronger effect = lower value 0.98 | locus YNL322C, strain KRE1 (second series), stronger effect = lower value 0.982 | locus YNL322C, strain KRE1, stronger effect = lower value 0.985 | locus YNR049C, strain mso1, stronger effect = lower value 0.985 | locus YNR052C, strain pop2, stronger effect = lower value 0.989 | locus YOL006C, strain TOP1, stronger effect = lower value 0.784 | locus YOL012C, strain htz1 0.731 | locus YOL147C, strain pex11, stronger effect = lower value 0.98 | locus YOR001W, strain rrp6, stronger effect = lower value 0.923 | locus YOR061W, strain CKA2, stronger effect = lower value 0.984 | locus YOR069W, strain VPS5, stronger effect = lower value 0.993 | locus YOR070C, strain gyp1, stronger effect = lower value 0.937 | locus YOR080W, strain dia2, stronger effect = lower value 0.967 | locus YOR083W, strain WHI5, stronger effect = lower value 0.936 | locus YOR106W, strain vam3, stronger effect = lower value 0.978 | locus YOR136W, strain idh2, stronger effect = lower value 0.99 | locus YOR144C, strain elg1, stronger effect = lower value 0.978 | locus YOR184W, strain ser1, stronger effect = lower value 0.884 | locus YOR231W, strain MKK1, stronger effect = lower value 1.02 | locus YOR265W, strain rbl2, stronger effect = lower value 1 | locus YOR270C, strain vph1, stronger effect = lower value 0.821 | locus YOR290C, strain snf2, stronger effect = lower value 0.935 | locus YOR316C, strain cot1, stronger effect = lower value 1 | locus YPL051W, strain arl3, stronger effect = lower value 0.922 | locus YPL055C, strain LGE1, stronger effect = lower value 0.896 | locus YPL078C, strain atp4, stronger effect = lower value 0.939 | locus YPL106C, strain sse1, stronger effect = lower value 0.94 | locus YPL240C, strain hsp82, stronger effect = lower value 0.993 | locus YPL241C, strain CIN2, stronger effect = lower value 0.99 | locus YPL256C, strain CLN2, stronger effect = lower value 1.02 | locus YPR119W, strain clb2, stronger effect = lower value 0.98 | locus YPR141C, strain kar3, stronger effect = lower value 0.992 | locus YPR163C, strain tif3, stronger effect = lower value 0.969 | locus YPR167C, strain met16, stronger effect = lower value 0.965 | strain wtn01, stronger effect = lower value 0.971
active: locus YDR392W, strain spt3, stronger effect = lower value 0.544 | locus YER155C, strain BEM2 (second series), stronger effect = lower value 0.802 | locus YGL253W, strain hxk2, stronger effect = lower value 0.879 | locus YLL001W, strain dnm1, stronger effect = lower value 0.897 | locus YLR027C, strain aat2, stronger effect = lower value 0.922 | locus YNL071W, strain lat1, stronger effect = lower value 0.82 | locus YNL307C, strain MCK1, stronger effect = lower value 0.894

— PubChem BioAssay AID1159580 (chemical genetic matrix, 2015)
